NALP1 inh = NALP1 inflammasome inhibitors in reconstituted yeast, colorimetric, S. cerevisiae, triplicate retest. 280,000 tested, 0.61% active. inhibition, % at 10 µM. S. cerevisiae NALP1/ASC/caspase-1 growth, X-gal OD620, 72 h; in the data active = inhibition mostly above about 24%, no sharp cut-off; inactive = mostly below about 32%
NLRP3 yeast inh = NALP3 inflammasome inhibitors in reconstituted yeast, primary screen, luminescence, uHTS | Yeast reconstituted NLRP3/ASC/caspase-1, beta-gal luminescence, 24 h | inhibition, % at 10 µM | 330,000 tested, 0.39% active | AID 2825, 2010;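 active = inhibition of 50% or more; inactive = inhibition below 50%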
tim10-1 inh = growth inhibitors of tim10-1 mutant yeast, primary screen, luminescence, uHTS | S. cerevisiae tim10-1 ts strain growth, BacTiter-Glo, 24 h | inhibition, % at 20 µM | 330,000 tested, 2.2% active | AID 463190, 2010;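 active = inhibition of at least 40%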;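 note: mutant grown at 25 °C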
PfHsp90 yeast 2 = growth inhibition of PfHsp90-expressing yeast, primary screen, antimalarial PfHsp90 inhibitor project, S. cerevisiae, BacTiter-Glo luminescence, single point, set 2. inhibition, % at 9.4 µM. 310,000 tested, 0.32% active. BacTiter-Glo ATP, 48 h; yeast lacking PDR1 and PDR3 efflux regulators;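 active = every replicate shows inhibition above about 80%, whatever the replicate mean, limit read from the data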
tim23-1 inh = growth inhibitors of tim23-1 mutant yeast, primary screen, luminescence, uHTS; S. cerevisiae tim23-1 growth, BacTiter-Glo luminescence, 24 h; inhibition, % at 20 µM; 330,000 tested, 1.3% active; AID 463212, 2010;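 active = growth inhibition of the mutant yeast at or above 50%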;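 note: temperature-sensitive mutant grown at 25 °C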
TIM10 inh = growth inhibitors of isogenic TIM10 control yeast, primary screen, counter-screen for tim10-1 yeast inhibitor project, luminescence, uHTS | S. cerevisiae TIM10 strain growth, BacTiter-Glo luminescence, 24 h | inhibition, % at 10 µM | 330,000 tested, 1.4% active;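 active = inhibition of 40% or more at the single tested concentration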;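 note: wild-type TIM10 isogenic control strain grown at permissive 25 °C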
tim10-1 confirm = growth inhibitors of tim10-1 mutant yeast, confirmation, single concentration, luminescence, S. cerevisiae | shares compounds with tim10-1 inh | S. cerevisiae tim10-1 ts strain growth, BacTiter-Glo, 24 h | inhibition, % at 20 µM | 7,400 tested, 56% active;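 active = inhibition of yeast growth at or above a set limit in either of two repeat tests at 20 µM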;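 note: tim10-1 mutant grown at permissive 25 °C to find synthetic lethal compounds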
Each line names hits and unclear results; the compound was inactive in the other large screens (follow-up assays come after a bar, where shown). In the library only some 4.2% were active in any assay of this set; here they are far more common.

CC(C)(C)c1ccc(C(=O)CC(Sc2ccc(Cl)cc2)C(=O)O)cc1 (centres undefined)	tim10-1 inh 41, PfHsp90 yeast 2 81 | tim10-1 confirm 51
CCOC(=O)/C=C/C(=O)Nc1cccc([N+](=O)[O-])c1	NALP1 inh 81, tim10-1 inh 56, PfHsp90 yeast 2 98 | tim10-1 confirm 71
CCc1nnc(NC(=O)c2cc(-c3ccccn3)nc3ccc(Br)cc23)s1	tim10-1 inh 83.2 | tim10-1 confirm inactive
CN1CCN(c2ccc(S(=O)(=O)N3CCOCC3)cc2NC(=O)Cc2ccccc2F)CC1	none (no result: NALP1 inh, PfHsp90 yeast 2)
O=C1CCSc2ccc(Cl)cc2N1Cc1ccc(Cl)cc1	tim10-1 inh 45.5 | tim10-1 confirm inactive
Cc1ccc2c(C)nc(N/C(N)=N/S(=O)(=O)c3ccc([N+](=O)[O-])cc3)nc2c1	tim10-1 inh 42 (no result: PfHsp90 yeast 2) | tim10-1 confirm inactive
CCn1c(=O)n(CC)c2cc(N3CCCC3)c(NC(=O)c3ccccc3)cc21	none
CCCOc1ccc(CSCCNC(=S)Nc2ccccc2)cc1	tim10-1 inh 46.1 | tim10-1 confirm inactive
O=C(O)c1ccccc1N=Cc1c(O)n(-c2nccs2)c(=O)c2ccccc12	none
CC(C)(C)NC(=O)C(c1cccs1)N(Cc1ccc(F)cc1)C(=O)c1csnn1 (centres undefined)	tim10-1 inh 43 | tim10-1 confirm inactive
Cc1csc(-c2coc3cc(O)cc(C)c3c2=O)n1	tim10-1 inh 43.2 | tim10-1 confirm inactive
O=C(Nc1ccccc1)N1CCC(C(=O)N2CCN(c3ccccc3F)CC2)CC1	none
CCOc1ccc(N(C)C(=O)CCc2nnc3ccc(NCc4ccco4)nn23)cc1	none
CCOc1nc2cnccc2n(CC(=O)Nc2ccc(C)c(C)c2)c1=O	none
COC(=O)c1sccc1NC(=O)CC1C(=O)NCCN1C(=O)c1ccc(C)c(C)c1 (centres undefined)	none
CS/C(=N/S(=O)(=O)c1ccc(C)cc1)c1ccccc1	none
COc1ccc(S(=O)(=O)N2CCC3(CC2)OCCN3S(=O)(=O)c2ccc(OC)cc2)cc1	none (no result: NALP1 inh, PfHsp90 yeast 2)
COc1cc(/C=N/O)ccc1Oc1ccc([N+](=O)[O-])cc1[N+](=O)[O-]	tim10-1 inh 44 | tim10-1 confirm 38
COc1ccc(CCNC(=O)COC(=O)CNS(=O)(=O)c2ccc(SC)c([N+](=O)[O-])c2)cc1	none (no result: NALP1 inh)
CC(=O)c1ccc(S(=O)(=O)N2CCN(c3nc(-c4cccnc4)nc4ccccc34)CC2)cc1	none (no result: NALP1 inh)
COC(=O)CSc1nnc(Cc2ccccc2)n1-c1ccc(C)cc1	tim10-1 inh 41 | tim10-1 confirm inactive
O=C(COC(=O)CNC(=O)c1ccccc1)NCCNC(=O)COC(=O)CNC(=O)c1ccccc1	none (no result: NALP1 inh)
Cc1cc(C)c(C)c(S(=O)(=O)Nc2ccc3cn[nH]c3c2)c1C	none (no result: NALP1 inh, PfHsp90 yeast 2)
Nc1nc(-c2ccc(Br)cc2)cs1	tim10-1 inh 56 | tim10-1 confirm 46
CCOc1ccc(S(=O)(=O)NCCC(=O)OCC(=O)c2ccc(NC(C)=O)cc2)cc1	none (no result: NALP1 inh)
COc1cc(/C=C2\SC(=O)NC2=O)ccc1Oc1ccc([N+](=O)[O-])cc1[N+](=O)[O-]	none
CCN(CC)c1ccc2c(C)cc(=O)oc2c1	none (no result: NALP1 inh)
CC(C)CN1C(=O)C(=O)N(CC(=O)N2CCN(c3ccccc3)CC2)C1=O	none (no result: NALP1 inh, PfHsp90 yeast 2)
CC(C)(C)C1CCc2onc(C(=O)Nc3ccc(F)cc3F)c2C1 (centres undefined)	tim10-1 inh 41 (no result: PfHsp90 yeast 2) | tim10-1 confirm inactive
O=C(CCc1c[nH]c2ccccc12)NCCc1ccc(O)cc1	none
S=c1[nH]nc(COc2ccccc2)n1/N=C/c1cccc(Br)c1	tim10-1 inh 45 | tim10-1 confirm inactive
N/C(=N\OC(=O)COc1ccc2ccccc2c1)c1cccnc1	none
COc1ccc2c(COC(=O)CNC(=O)C34CC5CC(CC(C5)C3)C4)cc(=O)oc2c1	tim10-1 inh 42 (no result: NALP1 inh) | tim10-1 confirm inactive
Cc1ccnc2c1ccc1cccnc12	tim10-1 inh 42 (no result: NALP1 inh) | tim10-1 confirm inactive
CCC1CCCCN1S(=O)(=O)c1ccc(NC(=O)c2nc(S(C)(=O)=O)ncc2Cl)cc1 (centres undefined)	tim10-1 inh 54 | tim10-1 confirm inactive
CC(C)(C)Sc1ccc(/C=N/O)cc1[N+](=O)[O-]	none
CCn1c2ccccc2c2c3ncc4cccn4c3ccc21	tim10-1 inh 49 | tim10-1 confirm 30
C[C@@H]1CC=C[C@@H]2[C@H]1C(=O)N(Cc1ccccc1)[C@H]2c1cccc(C#Cc2ccccc2)c1	none (no result: NALP1 inh, NLRP3 yeast inh)
COc1cc(/C=C2\SC(=S)N(Nc3ccccc3)C2=O)ccc1O	tim10-1 inh 51 | tim10-1 confirm inactive
Cc1c(NC(=O)/C(C#N)=C/c2ccc(-c3ccc(Cl)c(Cl)c3)o2)c(=O)n(-c2ccccc2)n1C	tim10-1 inh 43 | tim10-1 confirm 28
CC1(C)OC(=O)N(c2ccccc2)C12C=Cc1c(ccc3ccccc13)O2 (centres undefined)	tim10-1 inh 42.5 | tim10-1 confirm inactive
O=C(c1ccccc1)c1ccc(OCCCN2CCCC2)cc1	none
Cc1ccc(-c2nc3cccnc3s2)cc1NS(C)(=O)=O	tim10-1 inh 44 | tim10-1 confirm inactive
COc1cc(-c2nnc(COC(=O)CSc3cc(C)c4ccccc4n3)o2)cc(OC)c1OC	tim10-1 inh 40.2 | tim10-1 confirm inactive
N/C(=N\OC(=O)C12CC3CC(CC(C3)C1)C2)c1ccncc1	tim10-1 inh 45 (no result: PfHsp90 yeast 2) | tim10-1 confirm inactive
CCc1nn(C(C)C(=O)NC2CCCCCC2)c(=O)c2cc3occc3n12 (centres undefined)	tim10-1 inh 41 | tim10-1 confirm inactive
Clc1ccc(C2CC(c3cccs3)n3ncnc3N2)c(Cl)c1 (centres undefined)	tim10-1 inh 41 (no result: PfHsp90 yeast 2) | tim10-1 confirm inactive
Cc1cccc([C@@H]2[C@@H]3C(=O)N(Cc4ccccc4)C(=O)[C@@H]3[C@]3(C)C(=O)N(c4ccc(C(F)(F)F)cc4)C(=O)N23)c1	none
N#CC1=C(N)Oc2cc3c(cc2C1c1ccc(Cl)cc1)OCO3 (centres undefined)	tim10-1 inh 43 | tim10-1 confirm inactive
C[C@H]1C=CC(=O)O[C@H]1c1ccccc1	tim10-1 inh 48.1 (no result: NALP1 inh) | tim10-1 confirm 52.2
Cc1cccc(C(=O)Nc2ccccc2C(=O)OCC(=O)Nc2ccc(C#N)cc2)c1	tim10-1 inh 43 | tim10-1 confirm inactive
O=C1CC(SCc2nc3ccccc3[nH]2)C(=O)N1c1cccc(Cl)c1 (centres undefined)	tim10-1 inh 40 | tim10-1 confirm 35
CCn1c(=O)n(CC)c2cc(N3CCCC3)c(NC(=O)c3cc(Br)ccc3OC)cc21	tim10-1 inh 44 (no result: PfHsp90 yeast 2) | tim10-1 confirm inactive
CC1CCC2(CC1)NC(=O)N(NC(=O)c1cccc(N(C)C)c1)C2=O (centres undefined)	none (no result: NALP1 inh)
O=C1CC(SCc2nc3ccccc3[nH]2)C(=O)N1c1ccc(F)cc1 (centres undefined)	none
COc1cc2nc(CN3CCOCC3)n(CC(=O)NCC(F)(F)F)c(=O)c2cc1OC	none

High-throughput results as filed in PubChem BioAssay.
